In the antibiotic and cytotoxicity screens of Wong et al. (2023):
About 1,500 (3.8%) of roughly 39,000 compounds were called active. The sample as a whole holds a higher share of actives than the screen did.

System: HSkMC (human skeletal muscle cells)
Test: cytotoxicity call (relative viability < 0.9)
Details: 10 µM

Compound | cytotoxicity call
C[C@H](CO)N1C[C@H](C)[C@H](CN(C)S(C)(=O)=O)Oc2c(NS(=O)(=O)c3cn(C)cn3)cccc2C1=O | inactive
C[C@H]1CN([C@@H](C)CO)C(=O)c2cccc(NC(=O)C3CCOCC3)c2O[C@@H]1CN(C)C(=O)NC1CCCCC1 | inactive
C[C@@H]1CN([C@@H](C)CO)C(=O)c2cccc(NC(=O)Nc3cccc4ccccc34)c2O[C@H]1CN(C)S(=O)(=O)c1cccs1 | inactive
COc1ccccc1CNC(=O)C[C@H]1CC[C@H]2[C@@H](COC[C@H](O)CN2C(=O)Nc2ccc(F)cc2)O1 | inactive
C[C@@H]1CN([C@@H](C)CO)C(=O)Cc2cc(NC(=O)Nc3ccc4c(c3)OCO4)ccc2O[C@H]1CN(C)Cc1ccc(C(F)(F)F)cc1 | inactive
Cc1ccc(S(=O)(=O)N(C)C[C@H]2Oc3ccc(NS(=O)(=O)c4ccc(F)cc4)cc3C(=O)N([C@@H](C)CO)C[C@H]2C)cc1 | inactive
N#CC1(C#N)[C@H](c2ccccc2)[C@@H]1C(N)=O | inactive
C[C@@H]1CN([C@@H](C)CO)C(=O)c2cc(NC(=O)Nc3ccc(C(F)(F)F)cc3)ccc2O[C@@H](C)CCCCO[C@@H]1CN(C)C(=O)Nc1cccc2ccccc12 | active
C[C@H]1CN([C@@H](C)CO)C(=O)c2cccc(NC(=O)Nc3ccc(C(F)(F)F)cc3)c2O[C@@H]1CN(C)Cc1ccc2c(c1)OCO2 | active
C[C@H]1CN([C@@H](C)CO)C(=O)c2cccc(NC(=O)Nc3ccc(C(F)(F)F)cc3)c2O[C@@H]1CN(C)Cc1ccc(C(F)(F)F)cc1 | inactive
C[C@H](CO)N1C[C@H](C)[C@H](CN(C)Cc2ccc(C(F)(F)F)cc2)OCCCC[C@H](C)Oc2ccc(NS(=O)(=O)c3ccccc3)cc2C1=O | inactive
CCCNC(=O)C[C@H]1CC[C@H]2[C@@H](COc3ccc(NC(=O)Nc4ccc(C#N)cc4)cc3C(=O)N2C)O1 | inactive
Cc1noc(C)c1S(=O)(=O)Nc1ccc2c(c1)C(=O)N([C@H](C)CO)C[C@H](C)[C@@H](CN(C)C(=O)Nc1ccc(F)cc1)OCCCC[C@H](C)O2 | inactive
C[C@@H]1CN([C@H](C)CO)C(=O)c2cccc(NC(=O)Nc3ccc4c(c3)OCO4)c2O[C@H]1CN(C)Cc1ccc(Oc2ccccc2)cc1 | active
COc1ccc([Si](C)(C)[C@@H]2[C@@H](CC(=O)N3Cc4ccccc4C[C@H]3CO)O[C@]3(C(=O)N(C)c4c(Br)cc(C)cc43)[C@H]2C)cc1 | active
C[C@H]1CN([C@@H](C)CO)C(=O)Cc2cc(NC(=O)Cc3ccccc3)ccc2O[C@@H]1CN(C)Cc1ccc(Cl)c(Cl)c1 | inactive
COc1ccc(S(=O)(=O)N(C)C[C@H]2Oc3ccc(NC(=O)C4CC4)cc3CC(=O)N([C@H](C)CO)C[C@H]2C)cc1 | inactive
C/C=C1\NC(=O)[C@H]2CSSCC/C=C/[C@H](CC(=O)N[C@H](C(C)C)C(=O)N2)OC(=O)[C@H](C(C)C)NC1=O | active
C[C@@H]1CCCCO[C@@H](CN(C)Cc2ccncc2)[C@@H](C)CN([C@H](C)CO)C(=O)c2cc(NC(=O)Nc3ccc(C(F)(F)F)cc3)ccc2O1 | inactive

Compound | cytotoxicity call
COc1ccc(NC(=O)Nc2ccc3c(c2)C(=O)N([C@@H](C)CO)C[C@H](C)[C@@H](CN(C)C(=O)Nc2ccc(F)cc2)OCCCC[C@H](C)O3)cc1 | inactive
C[C@@H]1CN([C@H](C)CO)C(=O)c2cc(NC(=O)Nc3ccc(C(F)(F)F)cc3)ccc2O[C@H]1CN(C)Cc1ccccc1 | active
C[C@@H]1CN([C@H](C)CO)C(=O)c2cc(NS(=O)(=O)c3ccccc3)ccc2O[C@@H](C)CCCCO[C@H]1CN(C)Cc1ccc(Cl)c(Cl)c1 | inactive
COc1ccc(S(=O)(=O)N(C)C[C@H]2Oc3ccc(NC(=O)CCN4CCOCC4)cc3C(=O)N([C@H](C)CO)C[C@H]2C)cc1 | inactive
Cc1cc(C(=O)O)cc(S(N)(=O)=O)c1 | inactive
COc1ccc2c3c([nH]c2c1)[C@H](CO)N(C[C@]13CN(CC2CCCCC2)C1)C(=O)Nc1cccc(c1)F | active
COCC(=O)N1C[C@@H](C)[C@@H](OC)CN(C)C(=O)c2ccc(NC(=O)c3ccc(OC)cc3)cc2OC[C@@H]1C | inactive
CN(Cc1ccc(/C=C/C(=O)Nc2ccc(-c3cccs3)cc2N)cc1)CC12CC3CC(CC(C3)C1)C2 | inactive
O=C(N[C@H]1CC[C@@H](CCNS(=O)(=O)c2ccc(F)cc2)O[C@H]1CO)C1CC1 | inactive
C[C@@H]1CN([C@H](C)CO)C(=O)Cc2cc(NC(=O)Nc3ccc(C(F)(F)F)cc3)ccc2O[C@H]1CN(C)Cc1ccc(C(F)(F)F)cc1 | active
Cc1coc2c1C(=O)C(=O)c1c-2ccc2c1CCCC2(C)C | active
COc1ccc(S(=O)(=O)N(C)C[C@H]2Oc3ccc(N(C)C)cc3CC(=O)N([C@@H](C)CO)C[C@@H]2C)cc1 | inactive
C[C@@H]1CN([C@@H](C)CO)C(=O)c2cc(NC(=O)Nc3ccc(F)cc3)ccc2O[C@H]1CN(C)Cc1ccc(Cl)c(Cl)c1 | inactive
COc1ccc(C#Cc2ccc3c(c2)[C@]2(C(=O)N3)[C@H](C(=O)Nc3nc4ccccc4s3)[C@H]3C(=O)O[C@H](c4ccccc4)[C@H](c4ccccc4)N3[C@@H]2c2ccc(O)cc2)cc1 | inactive
O=C(C[C@@H]1CC[C@H]2[C@@H](COC[C@H](O)CN2C(=O)c2ccncc2)O1)NC1CCC1 | inactive
Clc1ccc(/C=N/Cc2ccc(-c3cccs3)s2)cc1 | inactive
CO[C@@H](CN(C)S(=O)(=O)c1ccc(C)cc1)[C@@H](C)CN([C@@H](C)CO)S(=O)(=O)c1cccc(Cl)c1 | inactive
CO/N=C1\C[C@]2(C[C@@H]3C[C@@H](C/C=C(\C)C[C@@H](C)/C=C/C=C4\CO[C@@H]5[C@H](O)C(C)=C[C@@H](C(=O)O3)[C@]45O)O2)O[C@H](/C(C)=C/C(C)C)[C@H]1C | active
